Source: PubChem BioAssay AID624450 (Southern Research Specialized Biocontainment Screening …, 2012)
Active and inactive are the calls of the source. The rule behind the calls is not given here.

Assay: Vero 76 cell cytotoxicity, cytotoxicity control for VEEV inhibitor project, set 7 (AID 624450)
Conditions: Vero 76 cell viability, cytotoxicity counter-screen; series mostly up to 25 µM

SMILES | outcome
COc1ccc(-n2c(CN3CCNCC3)nc3ccc([N+](=O)[O-])cc3c2=O)cc1 | inactive
CCN1CCN(Cc2nc3ccc(C(=O)O)cc3c(=O)n2-c2ccccc2)CC1 | inactive
COc1cccc(-n2c(CN3CCNCC3)nc3ccc([N+](=O)[O-])cc3c2=O)c1 | inactive
CCN1CCN(Cc2nc3ccc([N+](=O)[O-])cc3c(=O)n2C)CC1 | inactive
CCN1CCN(Cc2nc3ccc([N+](=O)[O-])cc3c(=O)n2-c2ccccc2F)CC1 | inactive
O=c1c2cc([N+](=O)[O-])ccc2nc(CN2CCNCC2)n1-c1ccsc1 | inactive
COc1ccccc1-n1c(CN2CCNCC2)nc2ccc([N+](=O)[O-])cc2c1=O | inactive
